This is a sample that favours compounds with a hit; in the whole collection about 9% have one here.
Luc counter – blocks Kinase-Glo luciferase, a counter-screen artifact | Q27757 | Kinase-Glo luciferase, ATP luminescence, 8 min | Potency, µM (highest dose often 38.3 µM), actives largely listed as inhibitors | 200,000 compounds, 0.28% hits; active means well fitted curve in the direction sought with a large enough effect; inconclusive means small, poorly fitted or top-dose-only effect, or another doubt; inactive means no such curve, though single readings can be large; an effect the other way counts as inactive or inconclusive; further: nearly all actives have a fitted effect of over 60% in size
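Light output from Kinase-Glo luciferase with luciferin and 10 uM ATP in 50 mM imidazole pH 7.2, KCl, MgCl2, Tween 20, BSA; compound pin-delivered, 8-min ambient incubation, then luminescence read.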
HPGD block – HPGD (human) dehydrogenase inhibition; P15428; purified HPGD, NADH fluorescence kinetic, PGE2 substrate; Potency, µM, usual class: inhibitors; 150,000 compounds, 4.3% hits; AID 894
Target sequence (P15428 whole entry, looked up): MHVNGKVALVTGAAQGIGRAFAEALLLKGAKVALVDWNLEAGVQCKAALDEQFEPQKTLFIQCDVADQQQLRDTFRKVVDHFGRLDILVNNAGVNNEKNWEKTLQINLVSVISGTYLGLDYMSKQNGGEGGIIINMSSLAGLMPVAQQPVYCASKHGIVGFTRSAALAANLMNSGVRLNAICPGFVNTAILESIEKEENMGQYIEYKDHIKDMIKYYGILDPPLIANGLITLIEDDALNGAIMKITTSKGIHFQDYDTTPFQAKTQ
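NADH formation kinetics: reaction with 30 uM PGE2 and 1 mM NAD+ (final), 20 nM enzyme, Tris-HCl pH 8 with Tween 20, after 15 min compound preincubation at room temperature. Fluorescence change, last versus first of five reads.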
Lamin A splicing – modulators of lamin A splicing; Potency, µM (top dose mostly 46.1 µM), usual class: inhibitors; HeLa LMNA splicing GFP/RFP minigene ratio, 48 h; AID 1487; 200,000 compounds, 0.01% hits; active means well fitted inhibition curve with a large enough effect in the signal ratio, with a control signal flat, not every such curve was filed as active; inconclusive means small, poorly fitted or top-dose-only effect, or effect the other way, or a change in a side signal; the % refers to the signal ratio
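S3 HeLa stable clones carrying a lamin A-EGFP splicing minigene plus DsRed2 were seeded at 600 cells/well in Opti-MEM with 2% FBS, pin-dosed and incubated 48 h at 37°C. Acumen cytometry (488 nm) gave the GFP/RFP total-intensity ratio.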
IMPase Li inh – membrane-permeable IMPase blocker, potentiated with lithium; CHO-M1 cells, IP1 TR-FRET (IP-One), carbachol + lithium; Potency, µM (titrated, usually from 59.4 µM), hits mostly inhibitors; 210,000 compounds, 0.35% hits; AID 1457; active means well fitted curve in the direction sought with a large enough effect; inconclusive means small, poorly fitted or top-dose-only effect, or another doubt; inactive means no such curve, though single readings can be large; an effect the other way counts as inactive or inconclusive;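 further: IP1 builds up when IMPase is blocked and the TR-FRET signal falls; nearly all actives have a fitted effect of over 50% in size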
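IP1 accumulation measured by competitive TR-FRET in lysed CHO-M1 cells after 30 min compound exposure at 37C, with a small lithium addition to potentiate weak responses. Hill-equation AC50 from ratio and donor-channel data.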
ALDH1A1 block – blocks purified human ALDH1A1 activity; P00352; Potency, µM (series often up to 75.3 µM), usual class: inhibitors; Purified ALDH1A1, NADH fluorescence, propionaldehyde substrate; 220,000 compounds, 7.3% hits; AID 1030
Target sequence (P00352 whole entry, looked up): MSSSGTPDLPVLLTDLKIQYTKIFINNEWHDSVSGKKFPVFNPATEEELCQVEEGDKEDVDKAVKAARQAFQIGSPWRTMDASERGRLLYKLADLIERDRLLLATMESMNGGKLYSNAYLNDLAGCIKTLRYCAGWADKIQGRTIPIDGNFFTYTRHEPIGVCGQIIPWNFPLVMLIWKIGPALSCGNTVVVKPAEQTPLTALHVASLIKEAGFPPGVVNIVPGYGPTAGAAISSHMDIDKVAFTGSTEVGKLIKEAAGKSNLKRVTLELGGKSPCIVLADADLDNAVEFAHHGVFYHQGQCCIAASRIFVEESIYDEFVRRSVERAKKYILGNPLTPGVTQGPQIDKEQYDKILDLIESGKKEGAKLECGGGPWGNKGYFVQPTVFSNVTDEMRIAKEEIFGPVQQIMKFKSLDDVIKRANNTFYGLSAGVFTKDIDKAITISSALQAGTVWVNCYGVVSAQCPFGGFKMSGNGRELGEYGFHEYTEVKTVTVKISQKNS
Each line names hits and unclear results; the compound was inactive in the other large screens; ! = not confirmed by another sample. Unless noted, the call rests on the fitted dose curve; in most records, active means well fitted inhibition curve with a large enough effect (not every such curve was filed as active); inconclusive means small, poorly fitted or top-dose-only effect, or another doubt; inactive means no such curve, though single readings can be large or run the other way.

COc1cc(/C=C2/C(=O)NN(c3cccc(F)c3)C2=O)ccc1OC(=O)c1ccco1	HPGD block 4µM, ALDH1A1 block 22µM
COc1cc(C(c2sc3nc(C)nn3c2O)N2CC(C)CC(C)C2)cc(OC)c1OC (centres undefined)	ALDH1A1 block 14.1µM
O=[N+]([O-])c1ccc(NC(=S)N/C(=N/CS(=O)(=O)c2ccccc2)c2ccccc2)cc1	HPGD block 28µM, ALDH1A1 block 28µM
CO[C@@H](C(C)C)[C@@H](C)[C@@H]1OC(=O)C[C@@H]1O	none (no result: Luc counter, HPGD block, Lamin A splicing, IMPase Li inh)
CCC(=O)Nc1cc(C(=O)OC(C(=O)c2ccc(C)c(C)c2)c2ccccc2)ccc1C (centres undefined)	none
CN(Cc1nc(-c2cccnc2)no1)S(=O)(=O)c1ccc(Br)cc1	HPGD block inconclusive
CCN(CC)S(=O)(=O)c1ccc(C(=O)NCc2ccc(C)cc2)cc1	ALDH1A1 block 10µM
O=C1N=C(N2CCOCC2)S/C1=C\c1ccc(OS(=O)(=O)c2ccccc2)cc1	ALDH1A1 block 28µM (no result: HPGD block, Lamin A splicing)
O=C(c1ccco1)N1CCN(CC(=O)N2c3ccccc3CCc3ccccc32)CC1	ALDH1A1 block inconclusive
CCOc1ccc(C(=O)N2CCCN(C(=O)c3ccc(OCC)cc3)CC2)cc1	none
COc1ccc(/C=N/NC(=O)c2ccc(CSc3nc(C)cc(C)n3)cc2)c(OC)c1OC	HPGD block 35µM, Lamin A splicing inconclusive, ALDH1A1 block inconclusive
O=C(NCc1ccco1)c1scc2c1OCCO2	ALDH1A1 block 22µM
O=C1CC(c2ccco2)Cc2nc(N3CCc4ccccc4C3)ncc21 (centres undefined)	HPGD block inconclusive, Lamin A splicing inconclusive, ALDH1A1 block 13µM
CN(C)CCN1C(=O)C(O)=C(C(=O)c2cc3ccccc3o2)C1c1ccc(N(C)C)cc1 (centres undefined)	ALDH1A1 block 28µM
O=C(COC(=O)c1ccc(Cl)nc1)Nc1ccc2c(c1)OCO2	none (no result: HPGD block)
Cc1cc(C)cc(NC(=S)Nc2cccc3cnccc23)c1	ALDH1A1 block 11µM (no result: HPGD block, Lamin A splicing)
COc1ccc2c(c1)C(=O)[C@H](OC(=O)NS(=O)(=O)c1ccc(C)cc1)[C@@H](c1ccc(OC)c(Br)c1)O2	ALDH1A1 block inconclusive (no result: Lamin A splicing)
CN1CCC(=NNC(=O)CSCc2ccccc2)CC1	ALDH1A1 block 25µM
Cc1cc(Cl)ccc1OCC(=O)NCc1ccncc1	none
Cc1ccc(-n2cc[nH]c2=S)cc1C	HPGD block 22µM, ALDH1A1 block inconclusive
O=C(N/N=C/c1ccc(-c2cccc([N+](=O)[O-])c2)o1)c1cccs1	none (no result: HPGD block)
COc1cc(C(c2sc3nc(C)nn3c2O)N2CC(C)OC(C)C2)cc(OC)c1OC (centres undefined)	none
Cc1nn2c(c1-c1ccc(Cl)cc1)N=C(c1ccco1)CC2c1ccccc1 (centres undefined)	ALDH1A1 block inconclusive
CCCCC(=O)Nc1nc(C)c(C(C)=O)s1	none
Cc1cccc(CNc2cc(-c3ccoc3)ncn2)c1	HPGD block 20µM, Lamin A splicing inconclusive, ALDH1A1 block inconclusive
CCCN1C2=NCCN2c2cc(C)c(C)cc21	Lamin A splicing inconclusive
CCC(C(=O)OCC(=O)Nc1cc(C)ccc1OC)c1ccccc1 (centres undefined)	none (no result: HPGD block)
COc1ccc2c(C)cc(=S)[nH]c2c1	IMPase Li inh inconclusive, ALDH1A1 block 32µM (no result: HPGD block)
CCN(CC)c1nc2c(s1)C(=O)NCCC2	ALDH1A1 block inconclusive
COc1cccc(-c2cc(=O)c3cc(NC(=O)c4cccnc4)ccc3[nH]2)c1	none (no result: Lamin A splicing)
O=C(Nc1nc(-c2ccccn2)cs1)c1ccco1	Lamin A splicing inconclusive, ALDH1A1 block 35.5µM (no result: HPGD block)
CCC(C)Nc1c2c(nc3c(-c4ccccc4)c(C)nn13)CCC2 (centres undefined)	ALDH1A1 block inconclusive
Cc1ccc2c(c1)-c1ncc(C(=O)c3cc(Br)ccc3O)cc1CO2	none (no result: HPGD block)
Cc1nc(SCC(=O)Nc2ccccc2C(F)(F)F)c(C#N)c(C)c1CC(=O)c1ccc(Br)cc1	IMPase Li inh 10µM
NCC1O[C@@H](OC2C(N)C[C@H](N)[C@@H](O[C@H]3OC(CO)C(O)C(N)C3O)C2O)C(N)C(O)C1O (some centres undefined)	none (no result: Lamin A splicing)
c1cn2cc(-c3ccc4c(c3)OCO4)nc2s1	HPGD block 32µM, ALDH1A1 block 8.9µM
CSc1nc(=S)c2[nH]c(=S)[nH]c2[nH]1	ALDH1A1 block 1.41µM (no result: Luc counter, HPGD block, Lamin A splicing, IMPase Li inh)
COc1cccc2c1C(=O)c1c(O)c3c(c(O)c1C2=O)C[C@@](O)(C(=O)CO)C[C@@H]3O[C@@H]1C[C@H](N)[C@H](O)[C@H](C)O1	ALDH1A1 block 20µM (no result: Lamin A splicing)
CN(C)c1ccc(C(=S)N2CCCCCC2)cc1	HPGD block 28µM, ALDH1A1 block inconclusive
COC(=O)CCC/C=C1/SCC(NC(=O)c2ccccc2)C1=O (centres undefined)	HPGD block 25µM, ALDH1A1 block 7.9µM
Cc1ccc(-c2nnc(-c3ccccc3)o2)cc1	HPGD block inconclusive
COc1ccc(NC(=O)COC(=O)CCCOc2ccc(Cl)cc2Cl)cc1Cl	HPGD block 28µM
Cc1cc(C)c(C#N)c(SCC(=O)N2CCN(Cc3ccccc3)CC2)n1	ALDH1A1 block 20µM
CC1(C)CC(=O)c2cnc(NCC3CCCO3)nc2C1 (centres undefined)	HPGD block 22.4µM, ALDH1A1 block inconclusive
Cc1csc(NC(=O)c2cc([N+](=O)[O-])cc([N+](=O)[O-])c2)n1	HPGD block inconclusive
CC(C)c1ccc(C2CC(=O)c3cnc(N4CCc5ccccc5C4)nc3C2)cc1 (centres undefined)	none
COc1ccc(OCC(=O)Nc2ccc(C)cc2)cc1	HPGD block 16µM
O=C1c2ccccc2S(=O)(=O)N1CC(O)Cn1ccc2ccccc21 (centres undefined)	ALDH1A1 block 12.6µM
O=C(Oc1coc(CSc2ncccn2)cc1=O)c1cccc([N+](=O)[O-])c1	ALDH1A1 block 1.8µM (no result: HPGD block, Lamin A splicing)
CCCOc1cccc(C(=O)NC(=S)Nc2ccccc2)c1	Lamin A splicing inconclusive, ALDH1A1 block 18µM
CC(C(=O)NC(=O)NC1CCCCC1)N1CCN(C(c2ccccc2)c2ccccc2)CC1 (centres undefined)	none
CCOC(=O)c1ccc(NC(=O)CN2C(=O)CNC2=O)cc1	ALDH1A1 block inconclusive
O=C(/C=C/c1ccccc1)N1CCN(CCN2C(=O)c3cccc4cccc(c34)C2=O)CC1	ALDH1A1 block inconclusive
COc1ccc(OC)c(NS(=O)(=O)c2ccc(SC)cc2)c1	Lamin A splicing inconclusive, ALDH1A1 block 18µM
CCOc1ccc(/C=C2/SC(=S)N(n3c(C)ccc3C)C2=O)cc1	Lamin A splicing inconclusive, ALDH1A1 block inconclusive
